# Screening results deposited in PubChem by National Center for Advancing Translational Sciences (NCATS).
# HEK cytotox: kills HEK 293 cells. 94,000 compounds, 6.6% hits. Potency, µM (series often up to 115 µM), most hits filed as inhibitors. HEK 293 viability, ATP luminescence (CellTiter-Glo), 48-72 h. AID 1345083; further: nearly all actives have a fitted effect of over 60% in size
#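 Cells seeded first (HEK 293, 250 cells/well), then compound added by pintool. Incubation ran 48 or 72 hr at 37 degree Celsius. CellTiter-Glo was added and luminescence imaged after 10 min at room temperature.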
# 3T3 cytotox: NIH 3T3 cell cytotoxicity. 94,000 compounds, 4.3% hits. NIH 3T3 viability, CellTiter-Glo ATP luminescence, 48-72 h. Potency, µM (titrated, usually from 96.7 µM), usual class: inhibitors. AID 1345082; further: nearly all actives have a fitted effect of over 55% in size
#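 First NIH 3T3 cells are plated at 400 cells/well; next compound is pinned in; then plates incubate 48 or 72 hr at 37 °C; finally CellTiter-Glo is added and luminescence read after 10 min.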
# NPR1 antag: antagonists of human natriuretic peptide receptor Npr1; 76,000 compounds, 1.6% hits; AID 1347048; P16066; HEK293 hNpr1 GloSensor cGMP, ANP-stimulated luminescence; Potency, µM (doses to about 46.3 µM), most hits filed as inhibitors; calls by dose curve; further: nearly all actives have a fitted effect of over 60% in size
# Target sequence (P16066 whole entry, looked up): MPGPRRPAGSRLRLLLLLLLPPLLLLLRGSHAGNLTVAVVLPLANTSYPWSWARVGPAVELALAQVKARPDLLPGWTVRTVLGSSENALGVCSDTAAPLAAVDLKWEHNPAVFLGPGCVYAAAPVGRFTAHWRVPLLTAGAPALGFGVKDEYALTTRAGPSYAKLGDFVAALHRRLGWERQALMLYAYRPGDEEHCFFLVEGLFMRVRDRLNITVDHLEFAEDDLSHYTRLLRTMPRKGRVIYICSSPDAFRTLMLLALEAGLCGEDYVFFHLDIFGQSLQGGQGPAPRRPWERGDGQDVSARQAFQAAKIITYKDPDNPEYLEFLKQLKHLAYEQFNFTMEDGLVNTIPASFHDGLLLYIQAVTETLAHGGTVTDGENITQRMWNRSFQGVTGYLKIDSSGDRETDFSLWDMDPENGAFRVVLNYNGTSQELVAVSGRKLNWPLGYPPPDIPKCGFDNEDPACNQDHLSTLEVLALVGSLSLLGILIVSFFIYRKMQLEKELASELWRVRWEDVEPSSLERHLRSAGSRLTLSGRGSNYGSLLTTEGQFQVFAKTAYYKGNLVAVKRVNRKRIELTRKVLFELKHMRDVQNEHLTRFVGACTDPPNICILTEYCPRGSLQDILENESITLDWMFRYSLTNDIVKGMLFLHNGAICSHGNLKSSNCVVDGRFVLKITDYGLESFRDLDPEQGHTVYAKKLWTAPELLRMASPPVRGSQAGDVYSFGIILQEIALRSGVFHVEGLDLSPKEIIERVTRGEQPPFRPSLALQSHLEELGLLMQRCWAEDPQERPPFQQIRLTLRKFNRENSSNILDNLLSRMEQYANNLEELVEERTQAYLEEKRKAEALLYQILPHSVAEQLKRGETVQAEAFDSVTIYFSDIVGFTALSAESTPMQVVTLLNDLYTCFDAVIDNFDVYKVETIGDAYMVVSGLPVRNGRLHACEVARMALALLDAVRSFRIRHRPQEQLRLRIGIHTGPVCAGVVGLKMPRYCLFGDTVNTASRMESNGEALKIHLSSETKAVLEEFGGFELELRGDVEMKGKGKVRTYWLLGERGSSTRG
#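 HEK293 cells stably expressing human Npr1 and cGMP GloSensor pGS-40F, loaded 2 h with 2% GloSensor reagent, given compound 30 min at room temperature. Luminescence read before and 20 min after 0.1 nM hNppA.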
# FLuc inh-1: inhibitors of firefly (Photinus pyralis) luciferase; Potency, µM (titrated, usually from 115 µM), most hits filed as inhibitors; purified P. pyralis luciferase, luminescence, biochemical; AID 1347043; 76,000 compounds, 2.5% hits; further: nearly all actives have a fitted effect of over 65% in size
#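 Inhibitors were tested against purified firefly luciferase in a biochemical, low-substrate format (both substrates at 10uM) and luminescence measured with a CCD imager.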
# FLuc SDR no ATP: binders stabilizing firefly luciferase, without ATP. 1,300 compounds, 7.8% hits. Potency, µM (series often up to 32.7 µM), actives largely listed as activators. Purified FLuc-C-HiBiT, Nano-Glo HiBiT luminescence, no ATP. shares compounds with FLuc inh-1; further: nearly all actives have a fitted effect of over 55% in size
# FLuc SDR ATP: binders stabilizing firefly luciferase, plus ATP; shares compounds with FLuc inh-1; purified FLuc-C-HiBiT + ATP, HiBiT complementation luminescence; Potency, µM (series often up to 32.7 µM), usual class: activators; 1,300 compounds, 8.7% hits;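 further: signal reports ligand binding via conformational change of the enzyme rather than luciferase catalysis; nearly all actives have a fitted effect of over 55% in size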
# FLuc inh-2: inhibitors of firefly luciferase enzymatic activity; shares compounds with FLuc inh-1; purified FLuc-C-HiBiT enzyme, luciferin luminescence; Potency, µM (top dose mostly 32.7 µM), usual class: inhibitors; 1,300 compounds, 42% hits; AID 1963320; further: nearly all actives have a fitted effect of over 70% in size
# Numbers stand for hits; - = inactive; ? = inconclusive; . = no result shown. Sampled rows, rich in hits. Any-hit rate of the full collection: about 11%. Unless noted, the call rests on the fitted dose curve; in most records, active means well fitted curve in the direction sought with a large enough effect; inconclusive means small, poorly fitted or top-dose-only effect, or another doubt; inactive means no such curve, though single readings can be large; an effect the other way counts as inactive or inconclusive.
SMILES,HEK cytotox,3T3 cytotox,NPR1 antag,FLuc inh-1,FLuc SDR no ATP,FLuc SDR ATP,FLuc inh-2
CCCC(=O)N1Cc2ccccc2CC2(CCCN(Cc3ccncc3)C2)C1 (stereo not given),-,-,.,.,.,.,.
CCc1nn2c(-c3ccco3)ccnc2c1-c1ccc(F)cc1,.,.,.,.,-,-,?
CCOC(=O)[C@@H]1CN(C(=O)CCc2ccccc2)[C@H]2c3ccc(OC)cc3O[C@@H]12,-,?,.,.,.,.,.
O=C(NCc1cccnc1)c1nc(-c2ccc(F)cc2)c2ccccn12,?,?,-,-,.,.,.
O=C(Nc1ccccc1C(=O)O)c1cccc(S(=O)(=O)N2CCCC2)c1,.,.,.,.,-,-,?
COc1ccc(Cc2nc3nccc(-c4ccc5c(c4)OCCCO5)n3n2)cc1,?,?,-,-,.,.,.
CC(C)Oc1ccc(C(=O)Nc2nnc3n2CCS3)cc1,.,.,.,.,-,?,?
O=C(Nc1n[nH]c2cc(-c3ccccc3)ccc12)C1CC1,.,.,.,.,-,-,?
CCCCC(=O)Nc1cccc(-c2nc3ccccc3s2)c1,.,.,.,.,-,-,?
CC(C)(CC(=O)O)CC(=O)N1Cc2[nH]cnc2C[C@H]1c1nc(Cc2ccccc2)no1,-,-,-,-,-,-,-
Cc1ccc([S+](=O)([O-])NCCNC(=O)c2cccc(-c3ncccc3C#N)c2)cc1,-,-,.,.,.,.,.
CCCCNC(=O)C1CCN(C(=O)c2ncn3c2COC(c2ccccc2)C3)CC1 (stereo not given),-,-,-,7.1µM,-,?,?
Fc1ccc(Cc2cn3cc(-c4ccc(F)cc4)nc3s2)cc1,.,.,.,.,?,?,0.88µM
Cc1ccc(NC(=O)CN2C(=O)NC3(CCCCC3)C2=O)c(C)c1,-,-,-,-,.,.,.
COc1ccc(CN2CCNc3cnc(Nc4cccnc4)cc3C2)cc1O,?,?,-,-,.,.,.
CC(=O)N1CCN(C(=O)c2ccc3nc(-c4ccccn4)oc3c2)CC1,-,-,.,.,.,.,.
Cn1ccc(NCc2nc3c(n2Cc2ccccc2)C(=O)N(Cc2cccc(Cl)c2)CCN3)n1,?,?,-,-,.,.,.
CCC1CN(C(=O)c2ccc3nc[nH]c3c2)CCC(=O)N1Cc1ccccc1 (stereo not given),-,-,-,-,.,.,.
Cc1ccc(CN2CCC3(CC2)COc2ccccc2NC3=O)cc1,-,-,-,-,.,.,.
CCOc1cccc(NC(=O)CSc2ncc(-c3ccccc3)[nH]2)c1,.,.,.,.,-,-,-
COc1ccc(CN2CC(COc3ccccc3)C3(C2)CN(c2ccccc2)C3)cc1O (stereo not given),28µM,?,-,-,-,-,-
CN(Cc1ccon1)C(=O)C1CCN(C(=O)C2CCC2)CC1,-,-,-,-,.,.,.
Cc1ccc(C(=O)Nc2onc3c2CCCC3)cc1,.,.,.,.,?,3.94µM,0.989µM
COc1cccc(-n2cnc3c(N/N=C/c4ccncc4)ncnc32)c1,.,.,.,.,-,-,?
COc1cc(-c2nc(-c3c(C)noc3C)cc3cc(C)oc23)ccn1,?,?,-,-,.,.,.
SMILES,HEK cytotox,3T3 cytotox,NPR1 antag,FLuc inh-1,FLuc SDR no ATP,FLuc SDR ATP,FLuc inh-2
Cc1ccc(C(=O)Nc2ccc(-c3nc4ccccc4s3)cc2C)cc1C,.,.,.,.,-,-,-
CNC(=O)c1cccc(-c2cnc(NC(=O)c3ccncc3)c3c2CCO3)c1,-,?,-,13µM,-,?,?
Cn1nccc1C(=O)N1CCC(Oc2ccccc2)C1 (stereo not given),-,-,-,-,.,.,.
Cc1ccc(C(=O)Nc2cccc(-c3ccc(N4CCN(C)CC4)nn3)c2)cc1C,?,25µM,-,6.3µM,?,?,3.9µM
Cc1cc(-c2nc3cc(F)ccc3s2)ccc1NC(=O)[C@@H](N)CCCCN,.,.,.,.,-,?,2.5µM
COc1ccc(-c2ccc3ncc(Nc4ccc(C(N)=O)cc4)n3n2)cn1,?,?,-,-,.,.,.
Clc1ccc(-c2cn3cc(Cc4ccccc4)sc3n2)cc1,.,.,.,.,-,?,0.79µM
O=C(NCc1cccs1)C1CCN(C(=O)c2ncn3c2COC(c2ccccc2)C3)CC1 (stereo not given),-,-,-,6.3µM,-,2.2µM,2.5µM
Cc1cccc(OCCc2noc(C3CN(C(=O)Nc4ccc5c(c4)OCCO5)C3)n2)c1,?,?,?,3.5µM,?,-,7µM
O=C(CCNc1cnc2cnccn12)NCc1ccc(F)c(Cl)c1,-,?,-,-,.,.,.
O=C(NCc1ccc(F)cc1)c1ccc2nc(-c3ccnc(Cl)c3)oc2c1,-,-,.,.,.,.,.
Cc1nc2c(c(-c3ccc(Cl)cc3)n1)CCN(C(=O)NC1CCCC1)CC2,-,?,.,.,.,.,.
O=C(NCc1cccc(C(F)(F)F)c1)c1nc2cccnc2n(CCc2ccccc2)c1=O,-,-,.,.,.,.,.
CCn1cc(-c2ccc(F)cc2)cc1C(=O)O,-,-,-,-,-,-,-
CCN1c2cc(C(=O)Nc3ccc4c(c3)OCCO4)ccc2C(=O)N2CCCCC21 (stereo not given),?,25µM,-,11µM,-,?,9.9µM
COCC(=O)NC1CCC12CCN(Cc1ccc(F)cc1F)CC2 (stereo not given),-,-,-,-,.,.,.
CCOC(=O)c1ccc(NC(=O)c2csc3c2CCCC3)cc1,.,.,.,.,-,-,?
Fc1ccc2nc([C@H]3CCN(Cc4ccccc4F)C3)[nH]c2c1,?,79µM,?,3.2µM,-,-,14µM
CCN1c2cc(C(=O)Nc3ccc(N(C)C)cc3)ccc2C(=O)N2CCCCC21 (stereo not given),45µM,?,-,11µM,-,-,?
COc1ccc(OC)c(CN2CCC3OCCN(Cc4ccccc4)C(=O)C3C2)c1 (stereo not given),?,?,-,-,.,.,.
Cc1cc(-c2nc3ccccc3s2)ccc1NC(=O)c1cc(Cl)ccc1Cl,.,.,.,.,-,-,-
Cc1ccc(CC(=O)N2CCN(c3cc(-c4cccs4)[nH]n3)CC2)cc1,?,?,-,-,.,.,.
O=C(Cc1cccc(Cl)c1)N1CCC(n2cc(-c3nc(-c4ccccc4)no3)nn2)CC1,-,-,-,-,.,.,.
O=C(NC1CCCCC1)C1CCc2nnc(C3CCN([S+](=O)([O-])c4ccccc4Cl)CC3)n21 (stereo not given),-,-,.,.,.,.,.
Cc1ccccc1N1CCN(c2ncccc2CNC(C)Cn2cncn2)CC1 (stereo not given),?,-,-,-,.,.,.
CCCOc1ccc(CN2C[C@@H](CO)[C@H](c3ccncc3)C2)cc1,?,-,?,-,.,.,.
